Laboratory results as given in PubChem BioAssay (NCATS).
Inconclusive results are not listed. A number with no mark means an inactive call. Activity calls are given as the source filed them. The call rests on the fitted dose curve; in most records, active means well fitted cell-killing curve with a large enough effect; inconclusive means small, poorly fitted or top-dose-only effect, or effect the other way; inactive means no such curve, though single readings can be large or run the other way.

Test: Quantitative High-Throughput drug screen in 47 multiple myeloma cell lines against the NCATS MIPE library collection: KMS12PE_JCRB cell viability assay (AID 1918972); further: nearly all actives have a fitted effect of over 30% in size
Conditions: KMS12PE myeloma viability, CellTiter-Glo ATP, 48 h; series mostly up to 45.8 µM; viability: at the top concentration
Source text: PI: Beverly A. Mock Ph.D.
Laboratory of Cancer Biology and Genetics,
Center for Cancer Research, National Cancer Institute,
National Institute of Health, Bethesda, Maryland
Drug resistance and disease progression are common in multiple myeloma (MM) patients, underscoring the need for new therapeutic combinations. […] We hypothesized that effective combinations would reduce MYC expression and enhance p16 activity. […] These preclinical data identify potentially useful drug combinations for evaluation in drug-resistant MM and reveal potential mechanisms of combined drug sensitivity.
Described herein is the primary MIPE qHTS used to cherrypick compounds. Validated compounds were then further tested for potential synergistic activiy.
[1] Peat TJ, Gaikwad SM, Dubois W, Gyabaah-Kessie N, Zhang S, Gorjifard S, Phyo Z, Andres M, Hughitt VK, Simpson RM, Miller MA, Girvin AT, Taylor A, Williams D, D'Antonio N, Zhang Y, Rajagopalan A, Flietner E, Wilson K, Zhang X, Shinn P, Klumpp-Thomas C, McKnight C, Itkin Z, Chen L, Kazandijian D, Zhang J, Michalowski AM, Simmons JK, Keats J, Thomas CJ, Mock BA. Drug combinations identified by high-throughput screening promote cell cycle transition and upregulate Smad pathways in myeloma. Cancer Lett. 2023 Aug 1;568:216284. doi: 10.1016/j.canlet.2023.216284. Epub 2023 Jun 24. PMID: 37356470; PMCID: PMC10408729.
SEQUENCE No. (e.g., 1, 2, 3, etc.); […] (e.g., Cells, Incubation, Reagent, etc.); VALUE and DESCRIPTION.
1; Cells; 5 uL; white, solid bottom 1536-well Greiner assay plate.
2; Compounds; 23 nL; Kalypsis pin tool (Wako USA) equipped with a 1536-well pin head to transfer to the assay plates.
3; Incubation; 48 hours; 37C incubation.
4; Reagent;5uL; CellTiter Glo (Promega).
5; Detector; 425V; Luminescence; Viewlux PerkinElmer.
NOTES (numbers refer to Sequence numbers above)
1. The cell-based screening methods employed in this study were like those previously published. Briefly, the corresponding myeloma cell lines were screened in 1,536-well plates with 500 cells, 5-uL per well for inhibition of cell viability (assessed by measuring ATP levels with CellTiterGlo).
2. NCATS MIPE 4.0 library of approved and investigational drugs were added using the Kalypsis pin tool. Wells treated with DMSO only for 100% viability and media only wells for 0% viability were used as controls.
3. The assay plates were covered and incubated for 48 hours in a 37C, 5% CO2 incubator with controlled humidity.
4. After 48 hours, CellTilter-GloTM luminescent substrate mix (Promega) reagent was added to the assay plate and plates we incubated for 5 min at room temperature.
5. Signal was measured as median relative luminescence units on a ViewLux (PerkinElmer) multiplate reader.
[1] Heske CM, Davis MI, Baumgart JT, Wilson K, Gormally MV, Chen L, Zhang X, Ceribelli M, Duveau DY, Guha R, Ferrer M, Arnaldez FI, Ji J, Tran HL, Zhang Y, Mendoza A, Helman LJ, Thomas CJ. Matrix Screen Identifies Synergistic Combination of PARP Inhibitors and Nicotinamide Phosphoribosyltransferase (NAMPT) Inhibitors in Ewing Sarcoma. Clin Cancer Res. 2017 Dec 1;23(23):7301-7311. doi: 10.1158/1078-0432.CCR-17-1121. Epub 2017 Sep 12. PMID: 28899971; PMCID: PMC6636827.
Potency means the concentration at half of the fitted maximal effect.

SMILES | Potency | viability [%]
CNC(=O)c1ccc2c(C(=Nc3cccc(CN(C)C)c3)c3ccccc3)c(O)[nH]c2c1 | 18.7 µM (active) | –
Cc1cc2c(cc1C1(c3ccc(C(=O)O)cn3)CC1)C(C)(C)CCC2(C)C | – | 125
CC(C)Oc1cc(Nc2nc(N[C@@H](C)c3ccc(F)cn3)ncc2Cl)[nH]n1 | 23.5 µM (active) | –
CCC(=C(c1ccc(O)cc1)c1ccc(OCCNC)cc1)c1ccccc1 | 23.5 µM (active) | –
O[C@@H](COc1cccc2ncccc12)CN1CCN(C2c3ccccc3[C@@H]3[C@H](c4ccccc42)C3(F)F)CC1 (stereo not given in full) | – | 69.3
CO[C@@H]1C(N(C)C(=O)c2ccccc2)C[C@H]2O[C@]1(C)n1c3ccccc3c3c4c(c5c6ccccc6n2c5c31)C(=O)NC4=O (stereo not given in full) | 1.66 µM (active) | –
O=C1NC(=O)C(c2cnc3ccccn23)=C1c1cn2c3c(cccc13)CN(C(=O)N1CCOCC1)CC2 | 0.001 µM (active) | –
CCOC(=O)N1c2ccc(C(F)(F)F)cc2[C@@H](N(Cc2cc(C(F)(F)F)cc(C(F)(F)F)c2)C(=O)OC)C[C@H]1CC | – | 117
NCC1CCC(C(=O)O)CC1 (stereo not given) | – | 114
OC1CCC(Nc2ncc3nc(Nc4c(F)cc(F)cc4F)n([C@@H]4CCOC4)c3n2)CC1 (stereo not given in full) | 18.7 µM (active) | –
Clc1ccc(C2(c3ccc(-c4cn[nH]c4)cc3)CCNCC2)cc1 | 23.5 µM (active) | –
Cc1cccc(-c2[nH]c(C(C)(C)C)nc2-c2ccc3c(c2)OCO3)n1 | 3.72 µM (active) | –
COC(=O)N1CCN(Cc2cccc(NC(=O)Nc3ccc(C)nc3)c2F)CC1 | – | 80.5
C=C[C@@H]1CN2CCC1C[C@@H]2C(O)c1ccnc2ccc(OC)cc12 (stereo not given in full) | – | 106
CC(C)C[C@@H](N)[C@H](O)C(=O)N[C@H](C(=O)N[C@H](C(=O)N[C@@H](CC(=O)O)C(=O)O)C(C)C)C(C)C | – | 111
CN(C)c1nc(Cc2ccc(NC(=O)c3ccc(C(F)(F)F)cc3)cc2)nc(N(C)C)c1CC(=O)O | – | 133
Cc1[nH]c(C=C2C(=O)Nc3ccc(S(=O)(=O)N(C)c4cccc(Cl)c4)cc32)c(C)c1C(=O)N1CCN(C)CC1 | 7.43 µM (active) | –
O=C(Nc1cccc(C(F)(F)F)c1)Nc1cc(S(=O)(=O)NC2CC2)ccc1-c1ccsc1 | – | 122
c1ccc(-c2oc3ncnc(NC[C@@H]4CCCO4)c3c2-c2ccccc2)cc1 | 4.69 µM (active) | –
Cc1nc(NC(=O)N2CCC[C@@H]2C(N)=O)sc1-c1csc(C(C)(C)C)n1 | 4.69 µM (active) | –

SMILES | Potency | viability [%]
CC[C@H](C)n1cc(C)c2c(C(=O)NCc3c(C)cc(C)[nH]c3=O)cc(-c3ccc(N4CCNCC4)nc3)cc21 | – | 131
CCCCCCCCCCCCCC(=O)N[C@H](CO)[C@H](O)c1ccc([N+](=O)[O-])cc1 | 8.33 µM (active) | –
CC(C)c1c(C(=O)Nc2ccccc2)c(-c2ccccc2)c(-c2ccc(F)cc2)n1CC[C@H](O)C[C@@H](O)CC(=O)O | 6.62 µM (active) | –
CC(C)n1c(C=C[C@H](O)C[C@H](O)CC(=O)O)c(-c2ccc(F)cc2)c2ccccc21 | 3.32 µM (active) | –
CC[C@]1(O)C[C@H]2CN(CCC3=c4ccccc4=N[C]3[C@@](C(=O)OC)(c3cc4c(cc3OC)N(C)[C@H]3[C@@](O)(C(N)=O)[C@H](O)[C@]5(CC)C=CCN6CC[C@]43[C@@H]65)C2)C1 | 0.132 µM (active) | –
CCC[C@H](N[C@@H](C)C(=O)N1[C@@H]2CCCC[C@H]2C[C@H]1C(=O)O)C(=O)OCC | 6.62 µM (active) | –
CC(C)[C@H](O)C(=O)N[C@@H](C)C(=O)N[C@@H]1C(=O)N(C)CCc2ccccc21 | – | 99.5
CCCCCCCCCCCCCCCC(=O)O[C@H]1[C@@H](O)[C@@H](O)[C@@H]([C@H](NC(=O)[C@@H]2C[C@@H](CCC)CN2C)[C@H](C)Cl)O[C@@H]1SC | – | 122
Cc1cc(NC(=O)Nc2ccc(N(C)C)cc2)c2cc(F)cc(F)c2n1 | 1.66 µM (active) | –
Cc1cccc(Nc2nc(N[C@@H]3CCCC[C@H]3N)ncc2C(N)=O)c1 | 16.6 µM (active) | –
CCNC(=O)Nc1ccc(Oc2ncnc(N)c2C=NOC)cc1Cl | 2.96 µM (active) | –
C=C1[C@H](n2cnc3c(=O)[nH]c(N)nc32)C[C@H](O)[C@H]1CO | 0.296 µM (active) | –
CC1(C)CC(=O)c2c(C(F)(F)F)nn(-c3ccc(C(N)=O)c(NC4CCC(O)CC4)c3)c2C1 (stereo not given) | – | 80.2
Cc1c(-c2cccc3c(CCCOc4cccc5ccccc45)c(C(=O)O)n(Cc4cccnc4)c23)c(COc2ccc(N3CCN([S+](=O)([O-])N(C)C)CC3)cc2)nn1C | – | 81.5
CN(C(Cc1ccc(OS(=O)(=O)c2cccc3cnccc23)cc1)C(=O)N1CCN(c2ccccc2)CC1)S(=O)(=O)c1cccc2cnccc12 (stereo not given) | 5.26 µM (active) | –
CCCCCCOC(=O)N=C(N)c1ccc(NCc2nc3cc(C(=O)N(CCC(=O)OCC)c4ccccn4)ccc3n2C)cc1 | 18.7 µM (active) | –
O=C(c1ccc(F)c(F)c1Nc1ccc(I)cc1F)N1CC(O)([C@H]2CCCCN2)C1 | 16.6 µM (active) | –
Fc1ccc(C(c2ccc(F)cc2)N2CCN(CC=Cc3ccccc3)CC2)cc1 | – | 111
NS(=O)(=O)c1ccc(Nc2nc(OCC3CCCCC3)c3[nH]cnc3n2)cc1 | 20.9 µM (active) | –
CN(C)CCN(C)C(=O)c1ccc(NC(=O)Nc2ccc(-c3nc(N4CCOCC4)c4ccn(CC(F)(F)F)c4n3)cc2)cc1 | 0.132 µM (active) | –
